Screening results from PubChem BioAssay.
Integrin act MD: activators of alpha7 integrin expression for muscular dystrophy | alpha7betagal myoblasts, beta-gal FDG fluorescence, 48 h | 0.064% of 350,000 active | Potency, µM (top dose mostly 38.3 µM), for inactives: top-dose activation, usual class: activators;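 also: potency is read from the fitted curve at half-maximal effect; 100% = response of the positive control SU9516; nearly all actives have a fitted effect of over 60% in size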
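alpha7betagal+/- myoblasts (passage 13, 250/well) treated 48 h at 37C with compounds at 1:260 dilution of DMSO stock. Lysed, then beta-galactosidase activity read as FDG fluorescence (ex 480/em 540) after 30 min, with pre-read for autofluorescence.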
TCR act: activators of T cell receptors | Potency, µM (series often up to 9.22 µM), for inactives: at the top dose activation of IL-2 secretion, actives largely listed as activators | primary human leukocytes, anti-CD3, IL-2 HTRF, 48 h | AID 504894 | 330,000 tested, under 10 active; also: % of control where 0% means no effect
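HTRF read-out of IL-2 secretion: europium cryptate donor excited at 320nm, d2 acceptor emission at 665nm. Cells were primary human leukocytes incubated 48 hr with compounds and a-CD3 beads, supplying TCR signal only.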
CBFb-RUNX1 inh: inhibitors of human CBF-beta and RUNX1 interaction | AlphaScreen CBFb-His/RUNX1-biotin binding, biochemical | AID 1477 | 230,000 tested, under 10 active | Potency, µM (titrated, usually from 59.8 µM), without a hit: top-dose activity, negative = inhibition, usual class: inhibitors | Q01196+Q13951; also: % of control where 0% means no effect
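Proteins preincubated together for 20 min at RT before compound addition; 15 min later, nickel and streptavidin beads were added and left 90 min prior to AlphaScreen measurement.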
MBNL1-CUG inh: MBNL1-poly(CUG) RNA binding inhibition | TR-FRET MBNL1-His/biotin-(CUG)12 binding, 665/545 ratio | 0.036% of 280,000 active | Potency, µM (titrated, usually from 57.5 µM), without a hit: at the highest dose activity change, negative = inhibition, actives largely listed as inhibitors | Q9NR56; active = well fitted inhibition curve with a large enough effect in the signal ratio, with a control signal flat, not every such curve was filed as active; inconclusive = small, poorly fitted or top-dose-only effect, or effect the other way, or a change in a side signal; inactive = no such curve, though single readings can be large or run the other way; the % refers to the signal ratio; also: potency is read from the fitted curve at half-maximal effect; % is scaled to controls: 0 for no effect and ±100 for the full control effect
Target sequence (Q9NR56 whole entry, looked up): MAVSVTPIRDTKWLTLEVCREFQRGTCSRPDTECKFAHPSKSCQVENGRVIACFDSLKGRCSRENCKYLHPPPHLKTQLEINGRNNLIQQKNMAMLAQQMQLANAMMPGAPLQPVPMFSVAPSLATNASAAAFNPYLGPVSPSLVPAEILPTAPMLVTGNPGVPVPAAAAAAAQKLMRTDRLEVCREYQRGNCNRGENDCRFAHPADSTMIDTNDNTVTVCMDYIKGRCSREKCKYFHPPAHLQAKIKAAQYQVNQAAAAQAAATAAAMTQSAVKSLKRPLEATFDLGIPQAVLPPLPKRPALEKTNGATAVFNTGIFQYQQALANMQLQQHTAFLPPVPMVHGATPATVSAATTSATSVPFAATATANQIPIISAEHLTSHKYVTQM
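MBNL1-His + Biotin-(CUG)12, cpd titration 92 nM–58 uM; Tb anti-His Ab 0.055 ng/ul, SA-XL665 5 nM (final); 60 min RT; ratiometric 665/545 nm, Ex 340 nm; normalized to buffer and full-complex controls.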
PTAP TSG101 blk: blocks PTAP/TSG101 interaction to inhibit HIV-1 budding. Q99816. Fluorescence polarization, FITC-PTAP peptide / Tsg101 binding. Potency, µM (highest dose often 115 µM), for the others: at the top dose activity change, negative = inhibition, hits mostly inhibitors. 340,000 tested, under 10 active; active = well fitted inhibition curve with a large enough effect in the main read-out, with a control signal flat, not every such curve was filed as active; inconclusive = small, poorly fitted or top-dose-only effect, or effect the other way, or a change in a side signal; inactive = no such curve, though single readings can be large or run the other way; also: potency is read from the fitted curve at half-maximal effect; % of control where 0% means no effect
Target sequence (Q99816 whole entry, looked up): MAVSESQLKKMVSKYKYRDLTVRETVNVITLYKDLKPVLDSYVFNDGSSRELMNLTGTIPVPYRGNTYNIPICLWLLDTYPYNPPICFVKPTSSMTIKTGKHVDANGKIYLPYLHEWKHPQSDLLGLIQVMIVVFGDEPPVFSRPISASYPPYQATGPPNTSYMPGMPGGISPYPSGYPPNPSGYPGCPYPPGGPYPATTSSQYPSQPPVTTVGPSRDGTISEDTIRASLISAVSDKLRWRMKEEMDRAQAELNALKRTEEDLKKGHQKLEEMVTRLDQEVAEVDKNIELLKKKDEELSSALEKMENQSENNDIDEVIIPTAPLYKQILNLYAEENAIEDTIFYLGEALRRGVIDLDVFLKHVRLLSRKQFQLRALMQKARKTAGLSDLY
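Fluorescence anisotropy tracks displacement of a FITC-tagged PTAP peptide (50 nM) from the Tsg101 binding domain (10 uM), following a 20 min room-temperature incubation at pH 7.5.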
TSHR antagonist: blocks TSH signaling through the human TSH receptor; TSHR-expressing cells, TSH-stimulated cAMP HTRF, 2 h; hits give low values; 0.2% of 330,000 active; activity change, negative = inhibition, % at 11.5 µM; AID 504810; P16473;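 active = activity change below a set negative limit, meaning inhibition stronger than a set level, cut at about -70% in these data; inconclusive = activity change between two set negative limits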; also: % is scaled to controls: 0 for no effect and ±100 for the full control effect
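TSHR-expressing cells were treated with compounds, then stimulated with TSH at EC80 (4nM final) for 2 hours at 37 deg C. Cellular cAMP was measured by HTRF competition between lysate cAMP and cAMP-d2 for a cryptate-labelled anti-cAMP antibody.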
The depositor's hits bear a star; ? = inconclusive; / = no result shown; [ ] = dose if it differs, or a comment. Sampled rows, rich in hits. Any-hit rate of the full collection: about 0.26%. Unless noted, calls follow the shape of the dose curve; as a rule, active = well fitted curve in the direction sought with a large enough effect; inconclusive = small, poorly fitted or top-dose-only effect, or another doubt; inactive = no such curve, though single readings can be large; an effect the other way counts as inactive or inconclusive.

SMILES	Integrin act MD	TCR act	CBFb-RUNX1 inh	MBNL1-CUG inh	PTAP TSG101 blk	TSHR antagonist
CC(=O)c1sc(NC(=O)C2(F)C(F)(F)C(F)(F)C(F)(F)C(F)(F)C2(F)F)nc1C	-76.5%	0.8%	10.8%	?	-11.5%	-75.5*
CC(C)S(=O)(=O)C1=NSC2=NC(=O)/C(=C\c3ccc(-c4ccccc4)o3)C(=N)N21	21.4%	2.2%[46.1 µM]	-2.5%	1.6%	1.6%	-85.6*
C/C(CC(=O)Nc1ccc(Cl)c(C(F)(F)F)c1)=N\NC(=O)c1cnccn1	4.47µM*	11.8%	/	5.9%	-0.7%	-25.0
Cc1cc(N2CCOCC2)nc2ccc(NC(=S)NCc3ccc4c(c3)OCO4)cc12	10µM*	-5.9%	-4.9%	-3.5%	-4.1%	-6.8
CC(C)NCC(O)c1ccc(O)c(O)c1 (stereo unspecified)	/	10.3%	-15.7%	-5.5%	-3.7%	-12.8
C=C(C(C)=O)C(O)c1cccc(Br)c1 (stereo unspecified)	/	/	10.2%	/	/	/
CCOc1ccc(S(=O)(=O)NCCC(=O)NCC(c2cccs2)N2CCOCC2)cc1 (stereo unspecified)	2.24µM*	0.4%	/	-5.3%	/	5.9
COc1ccccc1C(=O)NCC(=O)N=Nc1c(O)n(C(C)C)c2ccccc12	11.2µM*	-1.6%	/	?	0.0%	-0.1
Cc1ccc(C(=O)N/N=c2\oc3ccccc3cc2C(N)=O)cc1	0.0%	5.3%	/	?	-0.8%	-7.6
NC(=O)C1CCN(c2nc(-c3ccc4c(c3)OCO4)cs2)CC1	/	/	/	/	/	18.9
COc1ccc(CCNC(=O)c2cc(-c3cc(C)ccc3O)n[nH]2)cc1OC	10µM*	-5.5%	6.7%	-0.1%	-5.2%	-8.4
NC(=O)C1CCN(c2nc(-c3ccc(C(F)(F)F)cc3)cs2)CC1	/	/	/	/	/	-21.1
CC[C@H](C)[C@H](NC(=O)[C@H](Cc1ccc(O)cc1)NC(=O)[C@H](Cc1cnc[nH]1)NC(=O)[C@H](CCCNC(=N)N)NC(=O)[C@H](CC(C)C)NC(=O)[C@H](C)NC(=O)[C@@H](N)CO)C(=O)N[C@@H](CC(N)=O)C(=O)N[C@@H](CC(C)C)C(=O)N[C@H](C(=O)N[C@H](C(=O)N[C@@H](CCCNC(=N)N)C(=O)N[C@@H](CCC(N)=O)C(=O)N[C@@H](CCCNC(=N)N)C(=O)N[C@@H](Cc1ccc(O)cc1)C(N)=O)[C@@H](C)O)[C@@H](C)CC	/	/	10.9%	/	/	/
COc1ccc(Br)cc1/C=N/NC(=O)CN1CCCCC1	-15.0%	-5.1%	/	-0.1%	-0.8%	-121.8*
Cc1ccc(S(=O)(=O)N(C)c2cccc3cccnc23)cc1	/	/	8.8%	/	/	/
COc1ccccc1-n1c(SCC(=O)O)nc2c(sc(=S)n2-c2ccc(C)c(C)c2)c1=O	41.5%	-2.1%	/	14.5%	-5.4%	-0.4
CCC(=O)Nc1nc(-c2ccc3c(c2)CC(C)N3S(C)(=O)=O)cs1 (stereo unspecified)	-11.4%	-7.1%	11.0%	-1.6%	-2.4%	23.5
CC(=O)Nc1ccc(-c2csc(N3CCC(C(N)=O)CC3)n2)cc1	/	/	/	/	/	-4.3
CN1C(=O)CC2(C=CC(=O)C=C2OC(=O)c2ccccc2)c2ccccc21 (stereo unspecified)	/	/	9.8%	/	/	/
CCOc1cc(NC(=O)C2CC2)c(OCC)cc1NC(=O)c1cccc(F)c1	7.5%	7.5%	/	1.6%	0.7%	-89.4*
O=C(NCC1CCCN(C(=O)c2cccc(C(F)(F)F)c2)C1)c1ccc(F)cc1 (stereo unspecified)	0.1%	-39.2%	/	8.2%	-2.1%	-131.9*
CC(=O)c1cccc(NC(=O)c2sc3nc4n(c(=O)c3c2C)CCCC4)c1	23.8%	4.7%	/	8.2%	-9.4%	-131.6*
COc1ccc(-c2csc3ncnc(N4CCN(c5ccccc5[N+](=O)[O-])CC4)c23)cc1	10µM*	-3.3%	/	-8.7%	-3.3%	-14.8
CC(=O)Nc1ccc(SCC(CC(C)C)N2CCN(CCc3ccccc3)CCC2=O)cc1 (stereo unspecified)	/	/	-15.1%	/	/	/
CC1NC(=O)NC1CCCCCC(=O)Nc1ccc(F)cc1 (stereo unspecified)	5.3%	1.9%	/	0.1µM*	-0.3%	6.5
SMILES	Integrin act MD	TCR act	CBFb-RUNX1 inh	MBNL1-CUG inh	PTAP TSG101 blk	TSHR antagonist
CC1=C(C)/C(=N\OS(=O)(=O)c2ccc(C)cc2)C=CC1=O	-54.4%	0.4%[46.1 µM]	7.5%	3.8%	0.9%	16.4
CC(=O)c1sc(NC(=O)C=C(C)C)nc1C	9.2%	-1.7%	0.4%	-2.8%	-6.3%	5.8
COc1ccc(CC(=O)Nc2cccc(-c3nnc(-c4cccc(C)c4)o3)c2)cc1OC	-38.5%	-6.0%	-6.0%	-0.1%	0.8%	-92.4*
COC(=O)c1ccc(C2C(C(=O)c3cc4ccccc4o3)=C(O)C(=O)N2CCN2CCOCC2)cc1 (stereo unspecified)	10µM*	0.4%	/	7.9%	-0.7%	-12.6
CCOP(=O)(Cc1ccc(C(C)(C)CC(C)=O)o1)OCC	30.6%	-0.8%	0.0%	-10.3%	-3.5%	-81.8*
CCC(=O)/C=C/C1C(C)=CCCC1(C)C (stereo unspecified)	/	/	-7.1%[21.7 µM]	/	/	/
CC1=C/C(=N\OS(=O)(=O)c2ccccc2)C(C)=CC1=O	-55.1%	-2.2%	2.0%	20.2%	0.5%	-84.2*
CC1=C/C(=N\OS(=O)(=O)c2ccccc2)C(C(C)C)=CC1=O	-55.1%	1.6%[46.1 µM]	4.3%	9.0%	0.5%	-84.5*
CC[n+]1ccc(/C=C/c2ccc(N(C)C)cc2)c2ccccc21	?	46.9%	-21.7%	?	-0.2%	-70.8*
COCCNc1cnn(-c2ccccc2)c(=O)c1Cl	-14.4%	-1.7%	/	3.6%	-5.5%	-122.2*
Cc1ccccc1/C=C/C(=O)c1ccc([N+](=O)[O-])o1	-42.4%	-7.0%	/	/	-0.5%	-79.5*
COc1cc(NS(=O)(=O)c2ccc(C)cc2C)cc(OC)c1OC	-51.8%	-3.4%	1.7%	-5.8%	-3.6%	-87.3*
COC(=O)CN1C(=O)[C@@H]2[C@H](C1=O)[C@@H]1CC(C(=O)OC)=C[C@@H](C(=O)OC)C3C1=C(C(=O)[C@@]3(C)NC(=O)c1ccccc1)[C@@H]2C (stereo partly specified)	/	/	-5.8%	/	/	/
CC(S(=O)(=O)c1ccccc1)S(=O)(=O)c1ccccc1	-10.5%	/	/	/	/	/
CC(C)(C)OC(=O)NC(Cc1ccccc1)C(O)c1ccco1 (stereo unspecified)	/	/	18.7%	/	/	/
NS(=O)(=O)c1ccc(CCNC(=O)c2cc3ccccc3s2)cc1	-21.2%	-5.9%	/	257.3%	2.2%	-102.5*
O=C1/C(=C\c2ccc(O)c(O)c2)Oc2c1ccc(O[C@@H]1O[C@H](CO)[C@@H](O)[C@H](O)[C@H]1O)c2O	/	/	-29.1%	/	/	/
C[C@@H](NC(=O)[C@@H]1Cc2ccccc2CN1)C(=O)NC1CCCCC1	1.4%	-5.0%	/	3.1%	0.5%	-133.8*
CCc1ccc(NC(=O)c2ccc3c(=O)n4c(nc3c2)CCCCC4)cc1	-15.3%	4.7%	8.3%	-12.1%	-10.1%	-27.5
COc1ccc(N(CC(=O)NCCC(C)C)C(=O)c2snc(C(=O)NC3CCCCC3)c2N)c(OC)c1	10µM*	-0.8%	/	12.9%	-2.3%	2.7
CC(C)CO/N=C1/C[C@@H](O)[C@@H](O)[C@@H]2[C@@H]3C(=O)N(Cc4ccc5c(c4)OCO5)C(=O)[C@H]3CC[C@H]12	/	/	3.8%[13.1 µM]	/	/	/
